Source: PubChem
A selection follows.
ATXN viability: Viability Counterscreen for Primary qHTS for Inhibitors of ATXN expression; S2 cells (HEK-293 line with an ATXN2-luciferase reporter) viability, CellTiter-Fluor protease fluorescence, 24 h; Potency, µM (highest dose often 56.7 µM), most hits filed as cytotoxic; 400,000 tested, 0.49% active; note: nearly all actives have a fitted effect of over 40% in size
ATXN2 expr inh: Primary qHTS for Inhibitors of ATXN expression; 360,000 tested, 0.72% active; AID 1745845, 2022; HEK-293 ATXN2-luciferase reporter, luminescence, 24 h; Potency, µM (doses to about 57 µM), for inactives: at the top dose activity change, negative = inhibition, hits mostly inhibitors; note: % is set by controls: 0 for no effect and ±100 for the full control effect; nearly all actives have a fitted effect of over 55% in size
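ATXN2-luciferase reporter cells (luciferase flanked by upstream and downstream ATXN2 gene portions) were treated 24 h at 37 °C with compounds at up to 57 uM. SteadyGlo luminescence gave expression; GF-AFC fluorescence gave viability.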
HT1080 IDH1KD tx: qHTS for induction of synthetic lethality in tumor cells producing 2HG: qHTS for the HT-1080-IDH1KD cell line; HT-1080 IDH1 knockdown viability, ATP luminescence, 48 h; 360,000 tested, 2% active; Potency, µM (top dose mostly 46.1 µM), inactives show at the top dose activity, negative = toxicity, actives largely listed as cytotoxic;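 note: 0% = DMSO wells and -100% = cell-free medium wells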
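% activity derives from luminescence (CellTiter-Glo), normalised to DMSO and no-cell wells. HT-1080-IDH1KD cells, 750/well, had 48 h compound exposure at 37 °C.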
HT1080NT lethal: qHTS for induction of synthetic lethality in tumor cells producing 2HG: qHTS for the HT-1080-NT fibrosarcoma cell line; HT-1080-NT fibrosarcoma viability, CellTiter-Glo ATP luminescence, 48 h; Potency, µM (series often up to 46.1 µM), for inactives: top-dose activity, negative = less viability, usual class: cytotoxic; 360,000 tested, 1.6% active; AID 686970, 2013;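 note: NT is the 2HG producing partner of a matched IDH1 knockdown line; 0% = DMSO-treated cells and -100% = media-only wells without cells; nearly all actives have a fitted effect of over 55% in size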
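Read-out is CellTiter-Glo luminescence after 10 minutes at room temperature, following 48 hours' compound treatment of HT-1080-NT cells (750 cells/well, RPMI, 5% FBS, 37 degrees C).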
KB-3-1 cytotox: qHTS assay for MDR1-selective chemotherapeutics: Primary screen using the parental adenocarcinoma cell KB-3-1. KB-3-1 viability, CellTiter-Glo ATP luminescence, 72 h. Potency, µM (titrated, usually from 46.1 µM), most hits filed as cytotoxic. 400,000 tested, 1.4% active. AID 1347075, 2019; note: % is set by controls: 0 for no effect and ±100 for the full control effect; nearly all actives have a fitted effect of over 60% in size
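Cytotoxicity in the drug-sensitive parental line KB-3-1 was scored as loss of CellTiter-Glo luminescence following 72 h incubation with compound. Values come from curve fitting of normalized concentration-response data.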
KB-V1 MDR tox: qHTS assay for MDR1-selective chemotherapeutics: Primary screen using the drug-selected MDR subline cells KB-V1 | KB-V1 MDR cells viability, CellTiter-Glo, 72 h | Potency, µM (top dose mostly 46.1 µM), most hits filed as cytotoxic | 400,000 tested, 3.4% active | AID 1347076, 2019; note: % is set by controls: 0 for no effect and ±100 for the full control effect; nearly all actives have a fitted effect of over 60% in size
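Cytotoxicity via CellTiter-Glo luminescence after 72 h compound exposure at 37 degrees C. Cells: drug-selected KB-V1 line, DMEM phenol-red free plus 10% FBS. Compounds tested at multiple concentrations; normalized data fitted to concentration-effect curves.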
* = called active by the depositor; i = inactive; ? = inconclusive; / = not tested or not shown. Calls come from the whole dose curve; as a rule, active = well fitted curve in the direction sought with a large enough effect; inconclusive = small, poorly fitted or top-dose-only effect, or another doubt; inactive = no such curve, though single readings can be large; an effect the other way counts as inactive or inconclusive. Potency is the fitted concentration of half-maximal effect.

SMILES | ATXN viability | ATXN2 expr inh | HT1080 IDH1KD tx | HT1080NT lethal | KB-3-1 cytotox | KB-V1 MDR tox
OC1CCC(Nc2ccn3nc(-c4cccc(OCc5ccccc5)c4)cc3n2)CC1 (stereo not drawn) | ? | -5% | ? | ? | i | i
COc1nc2ccccc2c(=O)n1-c1ccc(C)cc1 | i | 7% | 0% | -1% | i | ?
CS(=N)(=O)CC[C@@H](N)C(=O)O (stereo partly drawn) | i | / | / | / | / | /
Cc1ccc(-c2csc3ncnc(OCC(=O)NC(=O)NCc4ccco4)c23)cc1 | i | 9% | ? | ? | i | i
COc1cccc(C(C(=O)NCc2ccco2)N(Cc2ccco2)C(=O)Cn2nnc3ccccc32)c1 (stereo not drawn) | ? | 3% | 5% | -2% | i | i
O=C(c1ccc(CS(=O)(=O)c2ccc(Br)cc2)o1)N1CCC2(CC1)OCCO2 | i | -1% | -2% | -4% | i | i
O=C1/C(=C/c2ccc(N(CCCl)CCCl)cc2)Cc2ccccc21 | / | / | / | / | i | i
C[C@@H]1CN([C@@H](C)CO)C(=O)CCCn2nncc2CO[C@@H]1CN(C)C(=O)Nc1ccc(N2CCCCC2)cc1 | i | 11% | 3% | -6% | i | i
